Shown are actives, neighbours in structure and some others; about 7.9% of the full set was active somewhere.
HT1080-NT tox – kills 2HG-producing HT-1080-NT fibrosarcoma cells. HT-1080-NT fibrosarcoma viability, CellTiter-Glo ATP luminescence, 48 h. Potency, µM (highest dose often 46.1 µM), for the others: top-dose activity, negative = less viability, most hits filed as cytotoxic. 1.6% of 360,000 active. AID 686970;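 further: NT is the 2HG producing partner of a matched IDH1 knockdown line; 0% = DMSO-treated cells and -100% = media-only wells without cells; nearly all actives have a fitted effect of over 55% in size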
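Fibrosarcoma NT cells, 750 per well in 5% FBS RPMI, were exposed to compound for 48 hours. Viability: CellTiter-Glo luminescence.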
HT1080 IDH1KD tx – kills HT-1080 cells with IDH1 knockdown. HT-1080 IDH1 knockdown viability, ATP luminescence, 48 h. 2% of 360,000 active. Potency, µM (doses to about 46.1 µM), for the others: at the top dose activity, negative = toxicity, usual class: cytotoxic. AID 686971;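 further: 0% = DMSO wells and -100% = cell-free medium wells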
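HT-1080-IDH1KD cells (IDH1 knocked down), 750/well in RPMI with 5% FBS, treated with compound 48 h at 37 degrees C. Viability by CellTiter-Glo luminescence, normalised to DMSO and no-cell wells; concentration-response curves classed.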
KB-3-1 cytotox – kills parental KB-3-1 adenocarcinoma cells; 1.4% of 400,000 active; KB-3-1 viability, CellTiter-Glo ATP luminescence, 72 h; Potency, µM (top dose mostly 46.1 µM), hits mostly cytotoxic; further: on the % scale 0 is the no-effect control and ±100 the full control effect; nearly all actives have a fitted effect of over 60% in size
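Cytotoxicity measured as CellTiter-Glo luminescence after 72 h at 37 C. Compound titrations were pinned onto drug-naive KB-3-1 parental adenocarcinoma cells grown in DMEM with 10% FBS, and normalized data fitted to concentration-response curves.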
MCF10A rereplic – inducers of DNA re-replication in MCF 10A breast cells; MCF 10A DNA re-replication, Hoechst nuclear intensity, 48 h; Potency, µM (titrated, usually from 46.1 µM), inactives show at the top dose activity, positive = re-replication, most hits filed as activators; 2.9% of 350,000 active; AID 624296; further: % of control where 0% means no effect; nearly all actives have a fitted effect of over 50% in size
KB-V1 cytotox – KB-V1 MDR subline cytotoxicity. KB-V1 MDR cells viability, CellTiter-Glo, 72 h. Potency, µM (highest dose often 46.1 µM), hits mostly cytotoxic. 3.4% of 400,000 active. AID 1347076; further: on the % scale 0 is the no-effect control and ±100 the full control effect; nearly all actives have a fitted effect of over 60% in size
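Cells of the MDR subline KB-V1 are plated, dosed with compound at multiple concentrations, and incubated 72 h at 37 degrees C; CellTiter-Glo is then added and luminescence read after 10 min.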
SW480 rereplic – DNA re-replication induction in SW480 cells; Potency, µM (highest dose often 46.1 µM), for inactives: at the top dose re-replication activation, hits mostly activators; SW480 DNA re-replication, Hoechst DNA content imaging, 48 h; 1.8% of 340,000 active; further: % of control where 0% means no effect; nearly all actives have a fitted effect of over 55% in size
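Hoechst fluorescence of nuclei (405 nm excitation, 500-530 nm emission) measured by plate-scanning imager after 48 hr compound exposure at 37 C; re-replication scored as increased number of nuclei with elevated intensity.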
* = called active by the depositor; i = inactive; ? = inconclusive; . = no result shown; [ ] = remark or other dose. The call rests on the fitted dose curve; in most records, active means well fitted curve in the direction sought with a large enough effect; inconclusive means small, poorly fitted or top-dose-only effect, or another doubt; inactive means no such curve, though single readings can be large; an effect the other way counts as inactive or inconclusive. Potency means the concentration at half of the fitted maximal effect.

SMILES	HT1080-NT tox	HT1080 IDH1KD tx	KB-3-1 cytotox	MCF10A rereplic	KB-V1 cytotox	SW480 rereplic
COc1ccc(OC)c(NC(=O)CC2C(=O)NCCN2C(=O)Nc2cccc(Cl)c2)c1 (centres undefined)	?	?	i	5%	?	-3%
CN(C)C(CNC(=O)c1cccc(S(=O)(=O)NCc2ccccc2)c1)c1ccccc1 (centres undefined)	-15%	-3%	i	?	i	6.5µM*
O=C(NCc1ccccc1F)C1CCC(=O)N(Cc2ccc(Cl)cc2)C1 (centres undefined)	-8%	1%	i	-1%	i	-3%
Cc1cnc(NC(=O)CSc2ccccc2)s1	4%	0%	i	-2%	i	-5%
CCC1(c2ccccc2)NC(=O)N(CC(=O)N2CCc3ccccc32)C1=O (centres undefined)	-1%	0%	i	3%	12µM*	18%
Cc1cc2ccccn2c1C(=O)c1ccc(N/N=C/c2ccc(C(=O)O)cc2)c([N+](=O)[O-])c1	3%	-7%	i	3%	i	0%
COc1ccc(C2c3c(ncn(CCCO)c3=N)Oc3ccc4ccccc4c32)cc1OC (centres undefined)	?	23µM*	?	?	i	?
COc1ccc(S(=O)(=O)N2CCN(CCC(=O)Nc3ccc(F)cc3)CC2)cc1	-1%	-2%	?	8%	5.2µM*	?
CCCCNC(=O)C[C@@H]1C[C@@]2(C(=O)OCC)CCCC=C2N(Cc2ccccc2)C1=O	8%	8%	i	.	?	.
O=C(CSc1nc2ccccc2c(=O)n1-c1ccc(F)cc1F)c1c[nH]c2ccccc12	-19%	-10%	i	?	i	-4%
CC(=O)/C=C/c1ccccc1Oc1c(F)c(F)nc(F)c1F	?	?	?	23µM*	i	18µM*
COC(=O)c1ccccc1NC1=C/C(=N\S(=O)(=O)c2ccc(C(=O)O)cc2)c2ccccc2C1=O	23µM*	21µM*	?	?	18µM*	2.9µM*
O=S1(=O)c2ccc(Br)cc2N2CC[C@H](C2)N1Cc1ccc(Cl)cc1	?	7.3µM*	?	3.3µM*	?	6.5µM*
CCCCCCC[n+]1ccc(/C=C/c2c[nH]c3ccccc23)cc1	.	.	0.41µM*	.	i	.
Cc1nc2cc(N3CCCCC3)c(NC(=O)c3ccncc3)cc2c(=O)n1Cc1ccccc1	3.7µM*	5.2µM*	i	2%	i	?
CCOC(=O)C1=C(c2ccccc2)NC(=O)NC1c1ccc(O)c(OCC)c1 (centres undefined)	-3%	0%	?	1%	i	0%
COc1ccc(C(O)c2ncc(-c3ccc4ccccc4c3)[nH]2)cc1F (centres undefined)	-22%	-25%	i	.	i	.
Cc1ccc(-c2noc(CSc3nnc(Cc4ccccc4)n3-c3cccc(C)c3)n2)cc1	1%[9.24 µM]	?	?	18µM*	i	18%
CC(C)(C)c1ccc(C(=O)N/C(=C\c2cccc([N+](=O)[O-])c2)C(=O)Nc2cccc(C(=O)O)c2)cc1	1%	-1%	i	?	i	-3%
CSc1ccccc1NC(=O)Nc1ccc(Cl)cc1	14µM*	?	i	?	i	?
Clc1ccc(CSc2nncn2-c2ccccn2)cc1	-4%	-4%	i	10%	i	4%
CCN(CC)c1ccc(/C=C/c2cccc[n+]2C)c(OC)c1	?	?	0.65µM*	?	i	18µM*
S=c1[nH]cc(Oc2ccc(Cl)cc2Cl)c(=S)[nH]1	-10%	-13%	i	16µM*	?	?
O=C(NCCN1CCN(c2ccccc2Cl)CC1)Nc1ccccc1	-1%	-8%	i	-2%	i	?
CC(C)(C)NCCOCCOc1ccccc1-c1ccccc1	0%	-2%	i	2%	23µM*	-5%
SMILES	HT1080-NT tox	HT1080 IDH1KD tx	KB-3-1 cytotox	MCF10A rereplic	KB-V1 cytotox	SW480 rereplic
FC(F)(F)c1cccc(Sc2cc(C(F)(F)F)nc(-c3ccccn3)n2)c1	-1%	-10%	?	-180%[0.0737 µM]	16µM*	-11%
Cc1[nH]nc(N=CC2=C(O)CC(c3ccco3)CC2=O)c1-c1ccc(Cl)cc1 (centres undefined)	-1%	-13%	i	18%	16µM*	-1%
Cc1cccc(Sc2c([N+](=O)[O-])ncn2C)c1	2%	6%	i	?	i	9%
Cc1[nH]n(C)c(=O)c1C(=O)c1c(-c2ccccc2Cl)noc1C	-29%	-27%	i	26µM*	i	?
O=C(NCc1cccnc1)c1cc(C2CCCCN2C(=O)c2ccc3c(c2)CCO3)on1 (centres undefined)	13%	?	i	.	i	.
CC(=O)NC(=S)Nc1cc(C(=O)O)ccc1Cl	0%	5%	i	17%	i	-3%
CCOC(=O)[C@]12CCCC=C1N(Cc1cccc3ccccc13)C(=O)[C@H](CC(=O)N1CCCC1)C2	-10%	-10%	i	.	9.2µM*	.
O=C(Nc1ccccc1)N1CCn2c(nc3ccccc32)C1	20%	7%	i	15%	23µM*	0%
Cc1nn(Cc2ccccc2)c(C)c1C(=O)OCC(=O)c1cc(C)n(CC(F)(F)F)c1C	-11%	?	?	13µM*	?	4%
Nc1ncnc2c1ncn2[C@@H]1O[C@H](CNCc2c(OCc3ccccc3F)ccc3ccccc23)[C@@H](O)[C@H]1O	-14%	-10%	i	?	i	?
O=C(N/N=C/c1ccc(O)c2ncccc12)c1cccc(Br)c1	23µM*	18µM*	2.6µM*	18µM*	?	?
COc1cc(OC)c2c(c1)O/C(=C\c1ccccc1)C2=O	7%	6%	i	?	i	?
COc1ccccc1C(=O)Nc1ccc2c(c1)nc(CCNC(=O)c1ccccc1)n2C	4.1µM*	4.1µM*	?	6.5µM*	?	13µM*
CCCn1cc(S(=O)(=O)c2ccccc2)c(=O)c2cc(OC)c(OC)cc21	2%	-1%	i	-1%	?	-8%
CCn1cc(/C=C(\NC(=O)c2ccccc2F)C(=O)N2CCOCC2)c2ccccc21	-1%	-10%	i	4%	i	-7%
COc1ccc(C(=O)CN2C(=O)C(C)(C)Oc3ccc(C(=O)N4CCCCCC4)cc32)cc1	-1%	3%	i	22%	18µM*	4%
CCOc1ccccc1/C=N/Nc1cc(C)nc2ccc(C)cc12	2%	-1%	i	?	i	-4%
Cc1ccc(C(CNS(=O)(=O)c2ccc(F)cc2C)N2CCN(C)CC2)cc1 (centres undefined)	-30%	-17%	i	3%	i	-79%
